# In PubChem BioAssay (Tox21):
# Values joined by “and” are separate entries in the source; they are usually repeats but may differ in a detail not shown here. Identical values can stand only once. More than one record can exist for a structure, and the calls need not agree. Active and inactive are the calls of the source. A call without a number means that no potency is given here. Unless noted, the call rests on the fitted dose curve; in most records, active means well fitted curve in the direction sought with a large enough effect in the repeat runs; inconclusive means weak or mixed curves; inactive means no such curve, though single readings can be large; an effect the other way counts as inactive or inconclusive.
# Assays:
# [1] = qHTS assay to identify small molecule antagonists of the thyroid receptor (TR) signaling pathway (AID 743065); further: nearly all actives have a fitted effect of over 55% in size; further: potency means the concentration at half of the fitted maximal effect
# In short: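 Antagonism measured as loss of luciferase signal in GH3 cells stably carrying a TRE-luciferase reporter, co-treated with compound and T3 (1 nM final) for 23.5 h at 37 C. Viability was read in the same well by CellTiter-Fluor.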
# [2] = system: thyroid hormone receptor (rat, GH3 cells); assay: qHTS assay to identify small molecule agonists of the thyroid receptor (TR) signaling pathway (AID 743066; calls by dose curve)
# [3] = qHTS assay to identify small molecule antagonists of the estrogen receptor alpha (ER-alpha) signaling pathway - cell viability counter screen (AID 743074; calls by dose curve;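 further: HEK293 cells carrying ER-alpha-UAS-bla reporter stimulated with 17beta-estradiol; nearly all actives have a fitted effect of over 45% in size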; further: potency means the concentration at half of the fitted maximal effect)
# [4] = qHTS assay to identify small molecule antagonists of the estrogen receptor alpha (ER-alpha) signaling pathway using the BG1 cell line - cell viability counter screen (AID 743081);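 further: compound given together with 17beta-estradiol as the ER stimulus; nearly all actives have a fitted effect of over 45% in size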; further: potency means the concentration at half of the fitted maximal effect
# [5] = qHTS assay to identify small molecule that activate the aryl hydrocarbon receptor (AhR) signaling pathway - cell viability counter screen (AID 743086); further: nearly all actives have a fitted effect of over 45% in size; further: potency means the concentration at half of the fitted maximal effect
# In short: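 Cytotoxicity counter screen: CellTiter-Fluor signal (30 min, 37 C) in 4000 HepG2 cells/well carrying the DRE-luciferase reporter, following 24 h compound exposure at 37 C.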
# [6] = qHTS assay to identify small molecule antagonists of the peroxisome proliferator-activated receptor gamma (PPARg) signaling pathway - cell viability counter screen (AID 743194); settings: Potency: co-treated with 50 nM rosiglitazone unless noted; further: nearly all actives have a fitted effect of over 55% in size; further: potency means the concentration at half of the fitted maximal effect
# In short: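 Viability was measured as CellTiter-Glo luminescence in GeneBLAzer PPARg UAS-bla HEK293H cells. These cells had been exposed 17 h at 37 C to compounds together with rosiglitazone at 50 nM final, with the beta-lactamase readout taken in the same wells.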
# [7] = qHTS assay for small molecule agonists of the antioxidant response element (ARE) signaling pathway (AID 743202; active means well fitted activation curve with a large enough effect in the signal ratio in the repeat runs, not every such curve was filed as active; inconclusive means weak or mixed curves, or effect the other way; inactive means no such curve, though single readings can be large or run the other way; the % refers to the signal ratio; further: potency means the concentration at half of the fitted maximal effect)
# In short: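 An ARE-responsive beta-lactamase gene stably integrated in HepG2 cells serves as reporter. After 5 h plating and 16 h compound incubation at 37 C, fluorescence of the B/G FRET substrate was measured.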
# [8] = qHTS assay for small molecule agonists of the antioxidant response element (ARE) signaling pathway - cell viability counter screen (AID 743203; calls by dose curve; further: nearly all actives have a fitted effect of over 55% in size; further: potency means the concentration at half of the fitted maximal effect)
# In short: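 HepG2 cells carrying ARE-driven beta-lactamase; 2,000 cells/well; 5 hrs plating; compound pinned from DMSO; 16 hrs 37C/5% CO2; CellTiter-Glo added; 30 min RT; luminescence.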
# [9] = qHTS assay for small molecule activators of the heat shock response signaling pathway - cell viability counter screen (AID 743209); further: nearly all actives have a fitted effect of over 50% in size; further: potency means the concentration at half of the fitted maximal effect
# In short: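 Luminescence from CellTiter-Glo, added after the beta-lactamase FRET read, gave the viability signal. Cells were HSE-bla HeLa treated with DMSO-dissolved compounds for 5 h at 37 C following overnight plating.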
# [10] = qHTS assay for small molecule activators of the heat shock response signaling pathway (AID 743210; active means well fitted activation curve with a large enough effect in the signal ratio in the repeat runs, with a control signal flat, not every such curve was filed as active; inconclusive means weak or mixed curves; the % refers to the signal ratio;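 further: HeLa cells with beta-lactamase reporter driven by heat shock elements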)
# In short: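 In HSE-bla HeLa cells, 5 h compound incubation (37 C) precedes addition of LiveBLAzer B/G substrate; after 2.5 h at room temperature, fluorescence intensity indicates reporter induction.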
# [11] = qHTS assay to identify small molecule agonists of the peroxisome proliferator-activated receptor delta (PPARd) signaling pathway - cell viability counter screen (AID 743211); further: nearly all actives have a fitted effect of over 55% in size; further: potency means the concentration at half of the fitted maximal effect
# In short: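 Viability of GeneBLAzer PPARd UAS-bla HEK293H cells was assessed after 17 h compound incubation at 37C, using CellTiter-Glo reagent added after the reporter read and luminescence recorded 30 min later.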
# Aromatase (Homo sapiens) = Aromatase (Homo sapiens) (UniProt P11511); assay: qHTS assay to identify aromatase inhibitors (AID 743083); further: nearly all actives have a fitted effect of over 55% in size; further: potency means the concentration at half of the fitted maximal effect
# Chain of Aromatase (Homo sapiens) (P11511 whole entry, looked up): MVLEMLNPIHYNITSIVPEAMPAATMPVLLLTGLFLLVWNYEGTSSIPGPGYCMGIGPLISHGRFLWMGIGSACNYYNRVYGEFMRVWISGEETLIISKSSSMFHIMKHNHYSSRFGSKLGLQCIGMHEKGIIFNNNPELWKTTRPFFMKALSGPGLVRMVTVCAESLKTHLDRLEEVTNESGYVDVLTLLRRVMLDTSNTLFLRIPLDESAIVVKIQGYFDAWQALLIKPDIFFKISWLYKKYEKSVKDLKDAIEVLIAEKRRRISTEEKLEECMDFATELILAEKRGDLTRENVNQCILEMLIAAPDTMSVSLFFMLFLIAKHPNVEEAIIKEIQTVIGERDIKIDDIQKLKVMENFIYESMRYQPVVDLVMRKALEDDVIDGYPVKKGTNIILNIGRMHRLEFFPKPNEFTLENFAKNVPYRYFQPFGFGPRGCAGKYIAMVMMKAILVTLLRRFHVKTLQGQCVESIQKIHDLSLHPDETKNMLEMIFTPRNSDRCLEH
# [12] = qHTS assay to identify aromatase inhibitors - cell viability counter screen (AID 743084); further: potency means the concentration at half of the fitted maximal effect
# [13] = target: Aryl hydrocarbon receptor (Homo sapiens) (UniProt P35869); assay: qHTS assay to identify small molecule that activate the aryl hydrocarbon receptor (AhR) signaling pathway (AID 743085); further: nearly all actives have a fitted effect of over 15% in size; further: potency means the concentration at half of the fitted maximal effect;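 on activation: HG2L7.5c1 human HepG2 liver cells with stably integrated DRE-driven firefly reporter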
# Chain of Aryl hydrocarbon receptor (Homo sapiens) (P35869 whole entry, looked up): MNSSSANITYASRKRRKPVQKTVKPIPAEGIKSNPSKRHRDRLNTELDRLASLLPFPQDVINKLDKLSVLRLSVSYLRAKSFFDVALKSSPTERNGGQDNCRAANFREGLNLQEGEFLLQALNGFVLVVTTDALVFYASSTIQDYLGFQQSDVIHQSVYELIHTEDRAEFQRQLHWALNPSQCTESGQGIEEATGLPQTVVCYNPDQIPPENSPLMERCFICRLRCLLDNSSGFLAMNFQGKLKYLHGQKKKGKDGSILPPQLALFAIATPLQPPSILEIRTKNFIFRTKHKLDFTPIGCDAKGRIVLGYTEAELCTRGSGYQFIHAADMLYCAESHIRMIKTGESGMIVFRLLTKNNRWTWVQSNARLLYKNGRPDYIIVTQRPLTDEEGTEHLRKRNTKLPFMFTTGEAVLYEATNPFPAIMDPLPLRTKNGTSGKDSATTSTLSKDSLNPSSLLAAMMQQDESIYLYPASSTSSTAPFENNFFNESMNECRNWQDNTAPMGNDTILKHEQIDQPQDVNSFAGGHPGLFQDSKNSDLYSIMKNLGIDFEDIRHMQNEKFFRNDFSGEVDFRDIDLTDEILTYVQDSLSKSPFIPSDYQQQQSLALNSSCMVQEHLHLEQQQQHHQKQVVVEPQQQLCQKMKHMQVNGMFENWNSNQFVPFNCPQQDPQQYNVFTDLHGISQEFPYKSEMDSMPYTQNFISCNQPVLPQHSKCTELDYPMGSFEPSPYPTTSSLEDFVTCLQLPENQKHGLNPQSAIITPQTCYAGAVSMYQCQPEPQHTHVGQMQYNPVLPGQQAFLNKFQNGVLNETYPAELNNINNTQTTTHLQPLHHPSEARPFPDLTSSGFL
# In short: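 Steps: seed HepG2-AhR-luc cells; allow 5 h at 37C; pin-transfer test compound or vehicle; incubate 24 h at 37C; add viability dye (30 min, 37C) and read fluorescence; add luciferase substrate (30 min, RT) and read luminescence.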
# [14] = target: Peroxisome proliferator-activated receptor gamma (Homo sapiens) (UniProt P37231); assay: qHTS assay to identify small molecule agonists of the peroxisome proliferator-activated receptor gamma (PPARg) signaling pathway (AID 743094; active means well fitted activation curve with a large enough effect in the signal ratio in the repeat runs, not every such curve was filed as active; inconclusive means weak or mixed curves, or effect the other way; inactive means no such curve, though single readings can be large or run the other way; the % refers to the signal ratio)
# Chain of Peroxisome proliferator-activated receptor gamma (Homo sapiens) (P37231 whole entry, looked up): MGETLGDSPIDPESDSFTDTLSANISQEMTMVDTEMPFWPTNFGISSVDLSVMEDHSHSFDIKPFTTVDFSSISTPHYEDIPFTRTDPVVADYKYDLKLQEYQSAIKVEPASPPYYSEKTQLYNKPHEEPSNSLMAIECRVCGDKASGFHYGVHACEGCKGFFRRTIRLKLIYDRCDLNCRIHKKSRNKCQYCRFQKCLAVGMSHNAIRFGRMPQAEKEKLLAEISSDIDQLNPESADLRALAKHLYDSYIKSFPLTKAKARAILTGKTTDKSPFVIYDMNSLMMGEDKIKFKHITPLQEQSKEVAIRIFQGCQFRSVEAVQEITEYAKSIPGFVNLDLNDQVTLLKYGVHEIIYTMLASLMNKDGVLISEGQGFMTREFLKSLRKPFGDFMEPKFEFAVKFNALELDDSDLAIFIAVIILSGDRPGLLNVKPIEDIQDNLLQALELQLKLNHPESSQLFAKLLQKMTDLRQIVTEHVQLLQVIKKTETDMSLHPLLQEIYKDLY
# In short: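 Beta-lactamase FRET fluorescence was the read-out after a 1 h room-temperature substrate step, following 17 h compound treatment at 37C of HEK293H cells expressing a UAS-driven bla reporter responsive to PPARg.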
# [15] = target: Peroxisome proliferator-activated receptor gamma (Homo sapiens) (UniProt P37231); assay: qHTS assay to identify small molecule antagonists of the peroxisome proliferator-activated receptor gamma (PPARg) signaling pathway (AID 743191; calls by dose curve; further: nearly all actives have a fitted effect of over 30% in size; further: potency means the concentration at half of the fitted maximal effect)
# In short: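 Beta-lactamase reporter under UAS control in HEK293H PPARg-bla cells; compound treatment 17 h at 37C. Read-out: fluorescence intensity after 1 h room-temperature incubation with LiveBLAzer B/G FRET substrate.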
# [16] = target: Estrogen receptor (Homo sapiens) (UniProt P03372); assay: qHTS assay to identify small molecule antagonists of the estrogen receptor alpha (ER-alpha) signaling pathway (AID 743069; active means well fitted curve in the direction sought with a large enough effect in the signal ratio in the repeat runs, not every such curve was filed as active; inconclusive means weak or mixed curves, or effect the other way; inactive means no such curve, though single readings can be large or run the other way; the % refers to the signal ratio; further: potency means the concentration at half of the fitted maximal effect)
# Chain of Estrogen receptor (Homo sapiens) (P03372 whole entry, looked up): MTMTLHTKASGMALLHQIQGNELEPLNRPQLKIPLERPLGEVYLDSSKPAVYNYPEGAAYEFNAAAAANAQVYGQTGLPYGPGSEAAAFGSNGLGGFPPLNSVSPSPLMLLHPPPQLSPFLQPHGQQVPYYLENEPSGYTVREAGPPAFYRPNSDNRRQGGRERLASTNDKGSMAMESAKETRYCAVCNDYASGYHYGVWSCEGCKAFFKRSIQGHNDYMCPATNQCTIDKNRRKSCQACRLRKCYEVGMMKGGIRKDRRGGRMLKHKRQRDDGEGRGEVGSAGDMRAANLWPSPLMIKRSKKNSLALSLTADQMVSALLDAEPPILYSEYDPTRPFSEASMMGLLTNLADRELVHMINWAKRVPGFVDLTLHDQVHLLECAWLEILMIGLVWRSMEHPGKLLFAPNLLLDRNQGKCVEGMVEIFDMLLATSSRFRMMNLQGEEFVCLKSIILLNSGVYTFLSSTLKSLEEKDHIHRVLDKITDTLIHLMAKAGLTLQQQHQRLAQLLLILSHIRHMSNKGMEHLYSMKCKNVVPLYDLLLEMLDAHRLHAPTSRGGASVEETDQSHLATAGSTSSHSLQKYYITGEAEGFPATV
# In short: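 Compound effects are measured against 17beta-estradiol stimulation in HEK293 cells with a UAS-controlled beta-lactamase reporter for ER-alpha. Exposure lasts 18 hr at 37C; LiveBLAzer B/G FRET substrate follows for 2 hr at room temperature.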
# [17] = target: Estrogen receptor (Homo sapiens) (UniProt P03372); assay: qHTS assay to identify small molecule agonists of the estrogen receptor alpha (ER-alpha) signaling pathway (AID 743075; calls by dose curve; further: potency means the concentration at half of the fitted maximal effect)
# [18] = target: Estrogen receptor (Homo sapiens) (UniProt P03372); assay: qHTS assay to identify small molecule agonists of the estrogen receptor alpha (ER-alpha) signaling pathway using the BG1 cell line (AID 743079); settings: BG1Luc4E2 cells, ERE-luciferase agonist, 22 h; activation: at 70.3 µM (top of the series) unless noted; further: nearly all actives have a fitted effect of over 20% in size; further: potency means the concentration at half of the fitted maximal effect
# [19] = qHTS assay to identify small molecule antagonists of the estrogen receptor alpha (ER-alpha) signaling pathway using the BG1 cell line (AID 743080; calls by dose curve;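 further: BG1 cells stimulated with 17beta-estradiol alongside compound; nearly all actives have a fitted effect of over 25% in size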)
# In short: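 Endogenous full-length ER-alpha in BG1-Luc-4E2 cells drives a stably integrated 4×ERE luciferase gene; compounds were tested against 17beta-estradiol over 21.5 h, with luminescence and multiplexed viability fluorescence recorded.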
Structure (SMILES),Potency [1],Potency [2],Potency [3],Potency [4],Potency [5],Potency [6],Potency [7],Potency [8],Potency [9],Potency [10],Potency [11],Potency (Aromatase (Homo sapiens)),Potency [12],Potency [13],Potency [14],Potency [15],Potency [16],Potency [17],Potency [18],Potency [19]
ClCC(Cl)CCl,inactive,inactive,inactive,inactive,inactive,inactive,inactive,inactive,inactive,inactive,inactive,–,–,–,–,–,–,–,–,–
Cc1cc(Cl)ccc1N=CN(C)C,–,–,inactive,inactive,inactive,inactive,inactive,inactive,inactive,–,inactive,inactive,inactive,inactive,inactive,–,–,–,–,–
CCCCCCCCCC(CC)c1ccc(S(=O)(=O)O)cc1 (configuration not stated),–,inactive,inactive and 43.6 µM (active),inactive,inactive,inactive and 15.5 µM [setting not given] (active),inactive,–,inactive and 39.9 µM (active),–,–,–,inactive,–,–,–,–,–,–,–
O=C1Nc2ccc(Cl)cc2C(c2ccccc2)=NC1O (configuration not stated),54.9 µM (active),inactive,inactive,inactive,inactive,inactive,inactive,inactive,inactive,inactive,inactive,inactive,inactive,–,inactive,44 µM (active),–,–,–,–
CCNc1nc(Cl)nc(NC(C)(C)C#N)n1,inactive,inactive,inactive,inactive,inactive,inactive,inactive,inactive,inactive,–,inactive,inactive,inactive,–,inactive,inactive,–,–,–,–
CC(C)(O)C#N,–,–,inactive,inactive,inactive,inactive,inactive,inactive,inactive,inactive,inactive,inactive,inactive,inactive,inactive,–,–,–,–,–
CCC(=O)Nc1ccc(Cl)c(Cl)c1,49.5 µM (active),inactive,inactive,inactive,inactive,inactive,–,inactive,inactive,inactive,inactive,inactive,inactive,–,inactive,–,–,–,–,–
COP(=S)(OC)SCn1nnc2ccccc2c1=O,–,inactive,inactive,inactive,inactive,inactive,inactive,inactive,inactive,inactive,inactive,54.5 µM (active),inactive,inactive,inactive,49 µM (active),inactive,inactive,inactive,inactive
N#Cc1c(Cl)c(Cl)c(Cl)c(C#N)c1Cl,476 nM (active) and 172 nM (active),–,42.8 µM (active) and 54.9 µM (active),53.4 µM (active) and 61.1 µM (active),inactive and 21.7 µM (active),2.41 µM (active) and 1.55 µM (active),–,10.7 µM (active) and 3.86 µM (active),854 nM (active) and 616 nM (active),–,6.79 µM (active) and 6.92 µM (active),1.51 µM (active) and 969 nM (active),1.69 µM (active) and 1.93 µM (active),inactive,–,–,3.4 µM [inconclusive] (active),87.1 µM [inconclusive] (active),–,–
O=C(O)c1nn(Cc2ccc(Cl)cc2Cl)c2ccccc12,–,inactive,inactive,inactive,inactive,inactive,54.1 µM (active),inactive,inactive,inactive,inactive,inactive,inactive,inactive,–,–,inactive,95.2 nM [inconclusive] (active) and inactive,6.68 µM (active) and inactive,inactive
CCOP(=O)(O)OCC (tested in a mixture with another compound),–,inactive,inactive and 27.3 µM (active),inactive and 54 µM (active),inactive and 30.4 µM (active),–,inactive,inactive and 17.1 µM (active),inactive,–,inactive and 21.7 µM (active),–,inactive and 24.1 µM (active),–,–,–,–,–,–,–
C[N+](C)(C)C,–,inactive,inactive,inactive,inactive,inactive,inactive,inactive,inactive,–,inactive,inactive,inactive,–,inactive,inactive,inactive,inactive,inactive and 49.1 µM (active),inactive
N#CC(c1ccccc1)c1ccccc1,inactive,inactive,inactive,inactive,inactive,inactive,inactive,inactive,inactive,inactive,inactive,inactive,inactive,–,inactive,inactive,–,–,–,–
CC(O)CN(CC(C)O)CC(C)O (configuration not stated),inactive,inactive,inactive,inactive,inactive,inactive,inactive,inactive,inactive,inactive,inactive,inactive,inactive,–,–,–,–,–,–,–
Cc1ccc(N=CN(C)C=Nc2ccc(C)cc2C)c(C)c1,–,inactive,inactive,inactive,inactive,–,inactive,inactive,inactive,inactive,49.2 µM (active) and 48.9 µM (active) and inactive,inactive,inactive,inactive and 48.8 µM (active),inactive,inactive,inactive,inactive,inactive,inactive
